Assay results published in PubChem BioAssay.
Calls of active or inactive are those of the source. Unless noted, how the calls were made is not given here.

Tests used:
[1] = system: Wnt5a (protein binding on small-molecule microarray); test: small molecules binding Wnt5a protein – biophysical, small-molecule microarray, 635/667 nm fluorescence, primary screen (AID 1142); settings: 635 nm fluorescence, higher = more signal;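 further: fluorescence read at 667 nm with signal to noise per printed feature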
[2] = ATP-based viability of Huh7 replicon cells – cell-based, CellTiter-Glo luminescence, basal, 48 h, cytotoxicity control for HCV replication inhibitor project, primary screen (AID 1143); settings: higher = more signal, called active from +8 up or from −8 down;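 further: Huh7 hepatoma cells carrying a hepatitis C replication reporter with no stimulus; test concentration not given here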
[3] = Pseudomonas biofilm growth suppression – PAO1 strain, BacTiter-Glo luminescence, LB-PBS, primary screen (AID 1144); settings: P. aeruginosa PAO1 biofilm, 12 h, higher = more signal
[4] = basal CRE-LacZ reporter activity in PC12 – cell-based, unstimulated, primary screen (AID 1145); settings: no forskolin, luminescence, 4.5 h, higher = more signal, called active from +8 up or from −8 down
[5] = forskolin-driven CRE-LacZ activity in PC12 – cell-based, CRE-LacZ reporter, forskolin-stimulated, primary screen (AID 1146); settings: luminescence, 4.5 h, higher = more signal, called active from +8 up or from −8 down;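 further: PC12 cells with 6xCRE LacZ reporter stimulated by forskolin 10 µM; beta-galactosidase reporter signal reflecting CREB driven transcription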
[6] = molecular target: Streptavidin (Streptomyces avidinii) (UniProt P22629); test: compounds binding control protein streptavidin – biophysical, small-molecule microarray, 635/667 nm fluorescence, artefact control for SMM compound annotation, primary screen (AID 1147); settings: higher = more signal;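 further: signal reflects streptavidin binding to arrayed compounds as a control protein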
[7] = probe aInhba binding on compound microarray – biochemical, small-molecule microarray, 635/667 nm fluorescence, primary screen (AID 1148); settings: higher = more signal;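 further: score merges 667nm spot fluorescence with signal-to-noise for antibody binding to printed compounds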
Torsin-1A (Homo sapiens) [8] = molecular target: Torsin-1A (Homo sapiens) (UniProt O14656); test: TOR1A wild-type binding on microarray – cell lysate, small-molecule microarray, lysate, 635/667 nm, primary screen (AID 1149); settings: COS7 hTOR1A-WT lysate, 635 nm fluorescence, higher = more signal
Torsin-1A (Homo sapiens) [9] = molecular target: Torsin-1A (Homo sapiens) (UniProt O14656); test: torsin A mutant lysate binding on microarrays – cell lysate, small-molecule microarray, COS7 lysate, 635/667 nm fluorescence, primary screen (AID 1150); settings: COS7 hTOR1A mutant lysate, 635 nm fluorescence, higher = more signal;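 further: score pools 667 nm emission and signal to noise measuring lysate protein binding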
[10] = system: Sonic hedgehog protein (Shh); test: Sonic hedgehog microarray binding compounds – biochemical, small-molecule microarray, 635/667 nm fluorescence, primary screen (AID 1151); settings: 635 nm fluorescence, higher = more signal;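 further: Shh protein binding to compounds spotted on small-molecule microarray slides; score combines spot fluorescence intensity with signal-to-noise across triplicate slides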
[11] = optical density shifts of acrAB sulA E. coli – strain DRC41, OD650, 48 h, E. coli filamentation inducer project, primary screen (AID 1152); settings: higher = more signal, called active from +8 up or from −8 down;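 further: E. coli MC1000 strain DRC41 lacking acrAB efflux pump and sulA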
[12] = probe aLefty1 binding on compound microarray – biochemical, small-molecule microarray, 635/667 nm fluorescence, primary screen (AID 1153); settings: higher = more signal;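 further: score merges spot fluorescence with signal-to-noise ratio from the scanned slide images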
[13] = plasmodial surface anion channel blockers, osmotic lysis – cell-based, P. falciparum Indochina, OD700, 1 h, primary screen (AID 1154); settings: P. falciparum Indochina infected RBC osmotic lysis, higher = more signal, called active from +8 up or from −8 down
[14] = plasmodial surface anion channel blockers, osmotic lysis – cell-based, P. falciparum Indochina, OD700, 2 h, primary screen (AID 1155);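 further: lysis reports solute entry through the parasite surface anion channel PSAC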; settings: P. falciparum Indochina infected erythrocytes, higher = more signal, called active from +8 up or from −8 down
[15] = changes in parasitized red cell lysis, either direction – P. falciparum Indochina, OD700, 3 h, PSAC antagonist project, primary screen (AID 1156); settings: P. falciparum-infected erythrocytes, osmotic lysis, higher = more signal, called active from +8 up or from −8 down
[16] = plasmodial surface anion channel blockers, osmotic lysis – cell-based, P. falciparum Indochina, OD700, 18 h, primary screen (AID 1157); settings: P. falciparum Indochina infected erythrocytes, osmotic lysis OD700, 18 h; higher = more signal, called active from +8 up or from −8 down
[17] = S6 kinase pathway phospho-S6 level changes – cell-based, A549, cytoblot, luminescence, serum-stimulated, primary screen (AID 1158); settings: 5 h, higher = more signal;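 further: serum-stimulated A549 lung adenocarcinoma cells; signal is phosphorylated S6 detected by cytoblot immunostaining with HRP secondary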
[18] = molecular target: NADPH oxidase 2 (Homo sapiens) (UniProt P04839); test: compounds shifting NOX2 Amplex Red fluorescence – cell-based, HEK293-NOX2, PMA-stimulated, NOX inhibitor project, primary screen (AID 1159); settings: 45 min, higher = more signal, called active from +8 up or from −8 down; further: test concentration not given here
[19] = molecular target: NADPH oxidase 4 (Homo sapiens) (UniProt Q9NPH5); test: compounds shifting NOX4 Amplex Red fluorescence – cell-based, HEK293-NOX4, tetracycline-induced, NOX inhibitor project, primary screen (AID 1160); settings: HEK293-NOX4, Amplex Red H2O2 fluorescence, 45 min; higher = more signal, called active from +8 up or from −8 down
[20] = molecular target: NADPH oxidase 5 (Homo sapiens) (UniProt Q96PH1); test: compounds shifting NOX5 Amplex Red fluorescence – cell-based, HEK293-NOX5, NOX inhibitor project, primary screen (AID 1161); settings: HEK293-NOX5, ionomycin, 45 min, higher = more signal
Chain of NADPH oxidase 5 (Homo sapiens) (Q96PH1 whole entry, looked up): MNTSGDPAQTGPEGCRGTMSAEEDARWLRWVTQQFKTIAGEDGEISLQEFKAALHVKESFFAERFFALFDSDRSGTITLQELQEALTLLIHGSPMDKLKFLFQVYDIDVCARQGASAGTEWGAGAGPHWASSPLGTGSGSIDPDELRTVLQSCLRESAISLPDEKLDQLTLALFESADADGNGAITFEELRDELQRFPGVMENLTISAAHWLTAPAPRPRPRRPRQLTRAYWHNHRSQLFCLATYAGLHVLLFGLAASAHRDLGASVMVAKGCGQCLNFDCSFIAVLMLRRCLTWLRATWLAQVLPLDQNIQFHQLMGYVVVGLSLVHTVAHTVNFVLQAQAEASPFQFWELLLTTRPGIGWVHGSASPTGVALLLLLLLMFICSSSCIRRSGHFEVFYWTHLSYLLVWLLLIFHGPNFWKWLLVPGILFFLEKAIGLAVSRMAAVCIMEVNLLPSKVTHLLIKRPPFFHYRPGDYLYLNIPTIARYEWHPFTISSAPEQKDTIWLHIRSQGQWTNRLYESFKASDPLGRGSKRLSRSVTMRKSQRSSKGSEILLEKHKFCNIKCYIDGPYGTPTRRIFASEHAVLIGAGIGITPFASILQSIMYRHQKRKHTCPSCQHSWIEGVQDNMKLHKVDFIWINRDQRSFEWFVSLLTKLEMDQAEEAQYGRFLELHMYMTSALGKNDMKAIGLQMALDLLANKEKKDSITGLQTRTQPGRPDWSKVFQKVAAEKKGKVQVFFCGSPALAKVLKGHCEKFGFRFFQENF

Chain of Streptavidin (Streptomyces avidinii) (P22629 whole entry, looked up): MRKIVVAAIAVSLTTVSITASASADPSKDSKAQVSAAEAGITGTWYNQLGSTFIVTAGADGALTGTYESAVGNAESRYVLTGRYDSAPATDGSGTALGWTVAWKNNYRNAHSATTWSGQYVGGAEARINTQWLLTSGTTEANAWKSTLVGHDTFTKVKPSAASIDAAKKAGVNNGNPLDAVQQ
Chain of NADPH oxidase 4 (Homo sapiens) (Q9NPH5 whole entry, looked up): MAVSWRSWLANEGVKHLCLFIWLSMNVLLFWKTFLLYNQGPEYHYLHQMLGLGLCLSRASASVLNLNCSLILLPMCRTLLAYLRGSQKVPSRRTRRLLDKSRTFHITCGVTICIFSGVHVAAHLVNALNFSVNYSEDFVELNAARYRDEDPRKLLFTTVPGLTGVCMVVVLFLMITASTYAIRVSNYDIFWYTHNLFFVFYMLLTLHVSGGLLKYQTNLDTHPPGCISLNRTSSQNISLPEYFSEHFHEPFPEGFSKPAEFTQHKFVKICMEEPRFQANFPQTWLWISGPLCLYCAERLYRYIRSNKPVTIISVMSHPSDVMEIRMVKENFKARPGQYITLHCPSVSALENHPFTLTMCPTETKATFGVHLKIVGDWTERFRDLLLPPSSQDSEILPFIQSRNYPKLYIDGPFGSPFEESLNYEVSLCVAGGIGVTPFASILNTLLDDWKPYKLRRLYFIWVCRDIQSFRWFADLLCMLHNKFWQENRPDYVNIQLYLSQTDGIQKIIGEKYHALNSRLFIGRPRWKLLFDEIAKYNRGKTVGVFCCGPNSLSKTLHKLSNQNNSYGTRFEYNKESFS
Chain of NADPH oxidase 2 (Homo sapiens) (P04839 whole entry, looked up): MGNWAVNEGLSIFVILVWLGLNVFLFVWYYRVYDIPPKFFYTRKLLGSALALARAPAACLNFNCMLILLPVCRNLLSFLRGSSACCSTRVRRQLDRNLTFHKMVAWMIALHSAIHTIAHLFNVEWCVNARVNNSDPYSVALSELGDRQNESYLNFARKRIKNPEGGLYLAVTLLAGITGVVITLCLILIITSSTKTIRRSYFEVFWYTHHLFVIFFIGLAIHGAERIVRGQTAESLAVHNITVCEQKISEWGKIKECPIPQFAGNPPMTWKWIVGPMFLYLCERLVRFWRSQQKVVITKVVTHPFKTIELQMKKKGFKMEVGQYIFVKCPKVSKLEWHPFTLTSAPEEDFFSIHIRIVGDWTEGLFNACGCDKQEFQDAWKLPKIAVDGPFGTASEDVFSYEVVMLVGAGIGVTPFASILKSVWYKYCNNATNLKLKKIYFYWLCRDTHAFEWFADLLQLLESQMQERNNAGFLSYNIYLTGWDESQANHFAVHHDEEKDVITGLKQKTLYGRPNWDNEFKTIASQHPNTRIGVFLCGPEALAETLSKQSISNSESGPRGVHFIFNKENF
Chain of Torsin-1A (Homo sapiens) (O14656 whole entry, looked up): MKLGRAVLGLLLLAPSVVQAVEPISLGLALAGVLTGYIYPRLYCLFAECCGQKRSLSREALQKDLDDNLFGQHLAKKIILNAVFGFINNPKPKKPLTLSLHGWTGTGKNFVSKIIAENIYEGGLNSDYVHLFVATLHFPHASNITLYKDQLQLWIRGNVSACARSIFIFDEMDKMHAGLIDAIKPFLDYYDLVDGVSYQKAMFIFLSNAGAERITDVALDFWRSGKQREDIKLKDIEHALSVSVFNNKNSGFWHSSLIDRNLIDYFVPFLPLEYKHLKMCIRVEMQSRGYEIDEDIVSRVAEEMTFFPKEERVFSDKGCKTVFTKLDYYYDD

Compound | composite z-score [1] | z-score [2] | z-score [3] | z-score [4] | z-score [5] | composite z-score [6] | composite z-score [7] | composite z-score (Torsin-1A (Homo sapiens) [8]) | composite z-score (Torsin-1A (Homo sapiens) [9]) | composite z-score [10] | z-score [11] | composite z-score [12] | z-score [13] | z-score [14] | z-score [15] | z-score [16] | z-score [17] | z-score [18] | z-score [19] | z-score [20]
COc1ccc(O[C@H]2C=C[C@@H](c3ccccc3)O[C@@H]2CON=C(C)C)cc1 | -0.0515 | 0.361 (inactive) | -0.385 (inactive) | 0.113 (inactive) | 0.177 (inactive) | 0.446 | -0.004 | -0.0422 | -0.222 | -0.114 | -2.05 (inactive) | 0.407 | 0.288 (inactive) | -0.0779 (inactive) | -0.541 (inactive) | 0.196 (inactive) | -0.807 | -0.254 (inactive) | -0.311 (inactive) | -0.684
O=C1C[C@@H](O)[C@@H](O)[C@@H]2[C@@H]3C(=O)N(Cc4ccc5c(c4)OCO5)C(=O)[C@@H]3CC[C@H]12 | -0.005 | -0.104 (inactive) | -0.396 (inactive) | 0.516 (inactive) | 0.244 (inactive) | 0.139 | -0.152 | 0.0825 | 0.339 | 0.256 | -0.116 (inactive) | -0.104 | 1.52 (inactive) | 0.14 (inactive) | -0.582 (inactive) | 0.207 (inactive) | -0.196 | -0.148 (inactive) | 0.314 (inactive) | -0.36
C#CCCCON=C1C[C@@H](O)[C@@H](O)[C@@H]2[C@@H]3C(=O)N(c4ccc(F)cc4F)C(=O)[C@@H]3CC[C@H]12 | 0.166 | -1.71 (inactive) | -0.203 (inactive) | -0.475 (inactive) | 0.278 (inactive) | -0.222 | -0.183 | 0.696 | 1.31 | 0.782 | -1.41 (inactive) | -0.193 | 1.04 (inactive) | -1.22 (inactive) | 1.13 (inactive) | -1.41 (inactive) | 0.27 | -0.76 (inactive) | 0.615 (inactive) | 0.306
CCOC(=O)[C@H](CC(C)C)NC(=O)CCC1CC(OC(=O)NCCc2ccc(F)cc2)CC2(CCCC(COC(=O)NCCc3ccc(Cl)cc3)O2)O1 (stereo not given in full) | 0.555 | -1.54 (inactive) | -0.204 (inactive) | 1.75 (inactive) | 0.214 (inactive) | 0.645 | -0.125 | 0.601 | 0.385 | 1.62 | -1.29 (inactive) | 0.18 | 2.96 (inactive) | -0.44 (inactive) | 0.235 (inactive) | 0.0264 (inactive) | -0.146 | 0.333 (inactive) | 1.32 (inactive) | 1.33
O=C(NN=C1C[C@@H](O)[C@@H](O)[C@@H]2[C@@H]3C(=O)N(C4CCCCC4)C(=O)[C@@H]3CC[C@H]12)OCc1ccccc1 | 0.476 | 0.0552 (inactive) | -0.19 (inactive) | 0.338 (inactive) | -0.0351 (inactive) | 0.0049 | -0.082 | 0.118 | 0.416 | -0.554 | -0.898 (inactive) | 0.0721 | 7.54 (inactive) | 0.844 (inactive) | 0.522 (inactive) | 0.551 (inactive) | 0.0279 | -0.0856 (inactive) | -1.85 (inactive) | -0.671
CC(C)[C@@H](OCc1ccccc1)[C@H](C)C=NOC[C@@H](O)COCc1ccco1 | -0.304 | -0.33 (inactive) | 0.117 (inactive) | 1.99 (inactive) | 0.109 (inactive) | -2.14 | -0.32 | -0.712 | -0.491 | -1.11 | 0.776 (inactive) | -0.866 | 0.726 (inactive) | -0.332 (inactive) | -0.302 (inactive) | -0.0498 (inactive) | 0.0388 | -0.0623 (inactive) | 0.402 (inactive) | -0.548
COc1cccc([C@H]2Oc3ccc(OC)cc3C(=NOC[C@@H](O)COCc3ccco3)[C@@H]2O)c1 | -0.217 | -0.564 (inactive) | 0.357 (inactive) | 4.9 (inactive) | 0.493 (inactive) | -0.903 | -0.205 | -1.7 | -1.38 | -0.0734 | -0.964 (inactive) | -0.43 | 0.55 (inactive) | -2.05 (inactive) | 0.135 (inactive) | -2.01 (inactive) | 1.04 | -0.262 (inactive) | 0.378 (inactive) | -0.104
CCOC(=O)NN=C1C[C@@H](O)[C@@H](O)[C@@H]2[C@@H]3C(=O)N([C@@H](C)c4ccccc4)C(=O)[C@@H]3CC[C@H]12 | 0.0373 | -0.339 (inactive) | 0.627 (inactive) | -0.115 (inactive) | -0.174 (inactive) | -0.0822 | -0.0131 | 0.834 | 0.522 | 0.127 | 0.0575 (inactive) | 0.119 | 0.65 (inactive) | 0.452 (inactive) | -0.011 (inactive) | 0.378 (inactive) | -0.34 | 1.35 (inactive) | 0.67 (inactive) | -0.657
